# Source: PubChem BioAssay (NCATS)
# Records with an inconclusive call do not appear. A call without a number means that no potency is given here. The source made the active and inactive calls. Unless noted, calls come from the whole dose curve; as a rule, active = well fitted curve in the direction sought with a large enough effect; inconclusive = small, poorly fitted or top-dose-only effect, or another doubt; inactive = no such curve, though single readings can be large; an effect the other way counts as inactive or inconclusive.
# Key:
# [1] = MultiTox-Fluor Cytotoxicity Assay - LYMP1-001 - Dead Cells (AID 946);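 note: cells exposed to compound for 16 h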; note: potency is the fitted concentration of half-maximal effect
# Summary of the method: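 Seed 2500 LYMP1-001 cells/well, incubate 5 hr at 37 C; add compound, 16 hr at 37 C; add MultiTox-Fluor reagent, 60 min RT; read dead-cell fluorescence Ex/Em=485/520. Normalize to DMSO and 15 uM tetraoctylammonium bromide.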
# [2] = MultiTox-Fluor Cytotoxicity Assay - LYMP1-001 - Live Cells (AID 947)
# [3] = Cell Viability - LYMP1-002 - Assay at 16 hr (AID 948); note: potency is the fitted concentration of half-maximal effect
# Summary of the method: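 In this qHTS, lymphoblastoid LYMP1-002 cells (human) receive compounds for 16 hr at 37 C. Viability is taken from CellTiter-Glo ATP luminescence, and AC50 derives from standard Hill fits.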
# [4] = MultiTox-Fluor Cytotoxicity Assay - LYMP1-002 - Live Cells (AID 955);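 note: cells exposed to compound for 16 hours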; note: potency is the fitted concentration of half-maximal effect
# Summary of the method: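 Cells were seeded at 2500 per well and incubated 5 hr. Compounds were then added for 16 hr at 37 C, followed by MultiTox-Fluor reagent for 60 min at room temperature and fluorescence reading of viable-cell protease signal.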
# [5] = MultiTox-Fluor Cytotoxicity Assay - LYMP1-002 - Dead Cells (AID 960);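 note: cells exposed to compound for 16 h at 37 °C; nearly all actives have a fitted effect of over 60% in size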
# Summary of the method: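 Cells were plated, rested 5 hr, then treated with compound dilution series for 16 hr at 37 C. After adding substrate reagent and 60 min at room temperature, dead-cell protease fluorescence gave concentration-response curves fitted by the Hill equation.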
# [6] = MultiTox-Fluor Cytotoxicity Assay - LYMP1-003 - Dead Cells (AID 961);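 note: cells exposed to compound for 16 h at 37 °C; nearly all actives have a fitted effect of over 70% in size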; note: potency is the fitted concentration of half-maximal effect
# Summary of the method: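 LYMP1-003 lymphoblastoid, 2500 cells/well, 5 hr settle then 16 hr cpd at 37 C; MultiTox-Fluor reagent 60 min RT; Ex/Em 485/520 dead-cell signal; norm. DMSO = 0%, 15 uM tetraoctylammonium bromide = 100%; Hill AC50.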
# [7] = MultiTox-Fluor Cytotoxicity Assay - LYMP1-003 - Live Cells (AID 962);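 note: cells exposed to compound for 16 hours at 37 °C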; note: potency is the fitted concentration of half-maximal effect
# Summary of the method: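 Acute cytotoxicity is scored as a drop in live-cell protease activity in human lymphoblastoid LYMP1-003 cells after 16 hr compound exposure at 37 C. AC50 values come from Hill-equation modelling of concentration-response data.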
# [8] = Cell Viability - LYMP1-003 - Assay at 40 hr (AID 964); note: nearly all actives have a fitted effect of over 60% in size; note: potency is the fitted concentration of half-maximal effect
# Summary of the method: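 Luminescent ATP signal (CellTiter-Glo) served as the viability read-out after 40 hr compound treatment of human lymphoblastoid LYMP1-003 cells at 37 C. Decreases in ATP were fitted with the Hill equation to give AC50.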
# [9] = Cell Viability - LYMP2-003 (AID 965);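 note: cells exposed to compounds for 24 h before reading; nearly all actives have a fitted effect of over 50% in size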; note: potency is the fitted concentration of half-maximal effect
# Summary of the method: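 qHTS, human lymphoblastoid line, 2500 cells/well, complete medium. 24 h drug, 37 C. ATP-based luminescent readout; Hill-fit AC50.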
# [10] = Cell Viability - LYMP2-004 (AID 966);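 note: cells exposed to compound for 24 h; nearly all actives have a fitted effect of over 65% in size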; note: potency is the fitted concentration of half-maximal effect
# Summary of the method: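 qHTS cytotoxicity: human lymphoblastoid line, 24 hr compound treatment, 37 C, complete medium. Viability read as cellular ATP via luciferase luminescence; tetraoctylammonium bromide served as positive control.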
# [11] = Cell Viability - LYMP2-009 (AID 968);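 note: cells exposed to compound for 24 h at 37 °C; nearly all actives have a fitted effect of over 55% in size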; note: potency is the fitted concentration of half-maximal effect
# [12] = Cell Viability - LYMP2-011 (AID 969); note: nearly all actives have a fitted effect of over 60% in size; note: potency is the fitted concentration of half-maximal effect
# Summary of the method: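 In this qHTS cytotoxicity format, compounds are tested across concentrations on human lymphoblastoid cells in complete medium for 24 hours at 37 C. Viability is taken as cellular ATP measured by luciferase luminescence.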
# [13] = Cell Viability - LYMP2-013 (AID 970);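 note: cells exposed to compound for 24 h at 37 °C; nearly all actives have a fitted effect of over 55% in size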; note: potency is the fitted concentration of half-maximal effect
# Summary of the method: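 Cytotoxicity is scored as a concentration-dependent drop in intracellular ATP in human lymphoblastoid cells after 24 hr compound exposure at 37 C. ATP is quantified by luciferase luminescence, and AC50 values come from Hill-equation modeling.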
# [14] = Cell Viability - LYMP2-015 (AID 971);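 note: cells exposed to compound for 24 h; nearly all actives have a fitted effect of over 55% in size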; note: potency is the fitted concentration of half-maximal effect
# Summary of the method: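 Cells are seeded at 2500 per well and incubated 5 hr at 37 C. Compounds are added across a concentration series for 24 hr at 37 C. CellTiter-Glo is added, and luminescence is read after 30 min at room temperature.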
# [15] = Cell Viability - LYMP2-017 (AID 972); note: nearly all actives have a fitted effect of over 55% in size; note: potency is the fitted concentration of half-maximal effect
# Summary of the method: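 Cytotoxicity is scored as a concentration-dependent drop in cellular ATP in a human lymphoblastoid line after 24 hr treatment at 37 C. Values are AC50s from Hill-equation modelling.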
# [16] = Cell Viability - LYMP2-019 (AID 973); note: potency is the fitted concentration of half-maximal effect
# Summary of the method: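 Cytotoxicity is scored as a concentration-dependent drop in cellular ATP after cells (2500/well) receive compound for 24 hr at 37 C. Tetraoctylammonium bromide serves as positive control.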
# [17] = Cell Viability - LYMP2-021 (AID 974); note: potency is the fitted concentration of half-maximal effect
# Summary of the method: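 Loss of cellular ATP, measured with a luciferase-based CellTiter-Glo readout, serves as the toxicity signal in human lymphoblastoid cells treated for 24 hours at 37 C. Potency is reported as AC50 from a standard Hill model.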
# [18] = target: Pyruvate kinase PKM (Homo sapiens) (UniProt P14618); test: qHTS Assay for Activators of Human Muscle Pyruvate Kinase (AID 954; active = well fitted curve in the direction sought with a large enough effect, not every such curve was filed as active)
# Sequence of Pyruvate kinase PKM (Homo sapiens) (P14618 whole entry, looked up): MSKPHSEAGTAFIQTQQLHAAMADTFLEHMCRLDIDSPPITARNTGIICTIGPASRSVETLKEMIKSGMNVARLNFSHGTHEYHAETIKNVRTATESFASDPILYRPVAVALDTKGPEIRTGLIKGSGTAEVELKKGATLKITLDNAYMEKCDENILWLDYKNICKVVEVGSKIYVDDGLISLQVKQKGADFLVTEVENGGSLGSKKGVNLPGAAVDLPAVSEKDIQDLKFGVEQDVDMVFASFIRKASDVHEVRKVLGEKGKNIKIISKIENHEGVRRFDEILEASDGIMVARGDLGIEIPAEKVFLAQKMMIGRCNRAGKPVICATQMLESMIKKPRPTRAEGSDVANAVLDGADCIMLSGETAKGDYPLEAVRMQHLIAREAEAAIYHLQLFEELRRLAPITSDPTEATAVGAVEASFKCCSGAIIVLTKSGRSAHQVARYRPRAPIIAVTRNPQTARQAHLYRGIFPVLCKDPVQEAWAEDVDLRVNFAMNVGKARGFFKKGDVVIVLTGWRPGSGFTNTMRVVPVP
# Summary of the method: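 PKM2, human, >95% pure, 0.1 nM; PEP 0.5 mM (Km), ADP 0.1 mM; 50 mM imidazole pH 7.2, 50 mM KCl, 0.01% Tween 20, 0.05% BSA; 1 h RT; luciferase luminescence readout.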
SMILES,Potency [1],Potency [2],Potency [3],Potency [4],Potency [5],Potency [6],Potency [7],Potency [8],Potency [9],Potency [10],Potency [11],Potency [12],Potency [13],Potency [14],Potency [15],Potency [16],Potency [17],outcome [18]
S=c1[nH]c2ccccc2s1,inactive,inactive,inactive,inactive,inactive,inactive,inactive,inactive,inactive,inactive,inactive,inactive,inactive,inactive,inactive,inactive,inactive,
Nc1nc2ccc([N+](=O)[O-])cc2s1,inactive,inactive,inactive,inactive,inactive,inactive,inactive,inactive,inactive,inactive,inactive,inactive,inactive,inactive,inactive,inactive,inactive,
COc1cc(/C=C/C(=O)CC(=O)/C=C/c2ccc(O)c(OC)c2)ccc1O,50.1 µM (active),inactive,50.1 µM (active),,,50.1 µM (active),inactive,39.8 µM (active),31.6 µM (active),31.6 µM (active),25.1 µM (active),31.6 µM (active),50.1 µM (active),50.1 µM (active),39.8 µM (active),39.8 µM (active),50.1 µM (active),
CC(C)Cc1ccc([C@H](C)C(=O)O)cc1,,,,,,,,,,,,,,,,,,inactive
CCCCCCCCCCCCCCCCCC(=O)O,inactive,inactive,inactive,inactive,inactive,inactive,inactive,inactive,inactive,inactive,inactive,inactive,inactive,inactive,inactive,inactive,inactive,
O=C1CN(/N=C/c2ccc([N+](=O)[O-])o2)C(=O)N1,inactive,,inactive,inactive,inactive,inactive,,,inactive,,,,,,,,,
Fc1ccc(C(OCCCc2cnc[nH]2)c2ccc(F)cc2)cc1,,,,,,,,,,,,,,,,,,inactive
CN(C)CCC(c1ccc(Cl)cc1)c1ccccn1 (centres undefined),inactive,,inactive,inactive,inactive,inactive,inactive,inactive,inactive,inactive,inactive,inactive,inactive,,inactive,inactive,inactive,
O=c1cc(-c2ccccc2)oc2ccccc12,inactive,inactive,inactive,inactive,inactive,inactive,inactive,inactive,inactive,inactive,inactive,inactive,inactive,inactive,inactive,inactive,inactive,
N=C1N=C(N)c2cc3ccccc3cc21,39.8 µM (active),,39.8 µM (active),25.1 µM (active),,39.8 µM (active),50.1 µM (active),39.8 µM (active),39.8 µM (active),39.8 µM (active),39.8 µM (active),39.8 µM (active),39.8 µM (active),50.1 µM (active),39.8 µM (active),,39.8 µM (active),
CCN1/C(=C/C(C)=O)Sc2ccc(OC)cc21,,,,,,,,,,,,,,,,,,inactive
C#C[C@]1(O)CC[C@H]2[C@@H]3CCc4cc(O)ccc4[C@H]3CC[C@@]21C,,inactive,inactive,inactive,,,inactive,,inactive,inactive,inactive,inactive,inactive,inactive,inactive,inactive,inactive,
CN1CCC[C@H]1c1cccnc1,inactive,inactive,inactive,inactive,inactive,inactive,inactive,inactive,inactive,inactive,inactive,inactive,inactive,inactive,inactive,inactive,inactive,
O=C(O)c1cc(O)c(O)c(O)c1,inactive,,inactive,inactive,,inactive,inactive,,,,inactive,inactive,inactive,inactive,inactive,inactive,inactive,
CN(C)c1ccc(N=NS(=O)(=O)O)cc1,inactive,inactive,inactive,inactive,inactive,inactive,inactive,inactive,inactive,inactive,inactive,inactive,inactive,inactive,inactive,inactive,inactive,
c1cnc2c(c1)ccc1cccnc12,,,,inactive,inactive,inactive,,7.94 µM (active),,,,,,,,,,
